Bioassay records from PubChem.
Only a selection was taken, and hits are over-represented in it overall.
Sfp inh – Sfp phosphopantetheinyl transferase inhibition; Biochemical Sfp PPTase activity, qHTS; Potency, µM, for the others: largest response in the series, negative = inhibition, actives largely listed as inhibitors; hit rate 3.5% among 310,000; AID 1490;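 also: the enzyme is Sfp with the accession as filed and its product quenches rhodamine fluorescence; potency is read from the fitted curve at half-maximal effect; 0% = enzyme reaction without inhibitor and -100% = no enzyme wells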
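Step 1, compound plus 15 nM Sfp-PPTase, 15 min, room temperature. Step 2, add rhodamine-CoA (5 uM) and BHQ-2-YbbR (12.5 uM). Step 3, read 525/598 nm fluorescence at 0 and 30 min.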
VDR inh – vitamin D3 receptor (human) inhibition; AID 504847; hit rate 0.93% among 400,000; VDR-SRC2-3 peptide fluorescence polarization, 2 h; P11473; Potency, µM, for inactives: max response, negative = inhibition, most hits filed as inhibitors; also: potency is read from the fitted curve at half-maximal effect; % is scaled to controls: 0 for no effect and ±100 for the full control effect
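Measured by FP: displacement of SRC2-3 coactivator peptide from VDR by library compounds, following a two-hour ambient incubation.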
G9a inh – G9a (human) methyltransferase inhibition; Q96KQ7; G9a H3K9 monomethylation, AlphaScreen, 2 h; Potency, µM (highest dose often 102 µM), for inactives: at the top dose activity, negative = inhibition, actives largely listed as inhibitors; hit rate 8.8% among 350,000; also: potency is read from the fitted curve at half-maximal effect; % is scaled to controls: 0 for no effect and ±100 for the full control effect; nearly all actives have a fitted effect of over 75% in size
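Quantitative HTS format: methyltransferase activity on a biotin-tagged H3K9 peptide is measured by AlphaScreen, using a rabbit anti-monomethyl-H3K9 antibody with streptavidin donor and anti-IgG acceptor beads. Final levels are 20 nM enzyme, 500 nM peptide, 20 uM SAM; 2 h RT.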
12-LOX inh – blocks human arachidonate 12S-lipoxygenase | P18054 | Potency, µM (series often up to 108 µM), for the others: at the highest dose activity change, negative = inhibition, most hits filed as inhibitors | hit rate 1.1% among 580,000 | purified 12hLO, xylenol orange hydroperoxide absorbance; also: potency is read from the fitted curve at half-maximal effect; % is scaled to controls: 0 for no effect and ±100 for the full control effect
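Purified human 12hLO (150 nM final) in 25 mM Hepes, 0.01% Triton X-100, pH 7.0 was preincubated 15 min at room temperature with compound. Then 40 uM arachidonic acid was added, 30 min. Hydroperoxide was read by Fe-XO absorbance ratio 573/405 nm.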
Glioma ERSR ind – induces the endoplasmic reticulum stress response in human glioma cells; U87-MG GRP78 promoter luciferase reporter, 16 h; Potency, µM, for the others: top-dose activation, actives largely listed as activators; hit rate 0.02% among 420,000; AID 602332; also: potency is read from the fitted curve at half-maximal effect; series mostly up to about 76 µM; % of control where 0% means no effect; nearly all actives have a fitted effect of over 35% in size
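Stably transfected U87-MG human glioma cells carrying a GRP78-based luminescent sensor were seeded at 1000 cells/well, pin-dosed with compounds and incubated 16 h. Luciferase reagent was then added, and end-point luminescence was read after 10 min at room temperature.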
USP1 UbRho – blocks human USP1/UAF1 cleavage of Ub-Rhodamine; Ub-Rhodamine cleavage, fluorescence kinetic read; shares compounds with VDR inh; AID 540327; Potency, µM (doses to about 114 µM), for the others: at the highest dose activity change, negative = inhibition, hits mostly inhibitors; hit rate 50% among 50
Target sequence (O94782 whole entry, looked up): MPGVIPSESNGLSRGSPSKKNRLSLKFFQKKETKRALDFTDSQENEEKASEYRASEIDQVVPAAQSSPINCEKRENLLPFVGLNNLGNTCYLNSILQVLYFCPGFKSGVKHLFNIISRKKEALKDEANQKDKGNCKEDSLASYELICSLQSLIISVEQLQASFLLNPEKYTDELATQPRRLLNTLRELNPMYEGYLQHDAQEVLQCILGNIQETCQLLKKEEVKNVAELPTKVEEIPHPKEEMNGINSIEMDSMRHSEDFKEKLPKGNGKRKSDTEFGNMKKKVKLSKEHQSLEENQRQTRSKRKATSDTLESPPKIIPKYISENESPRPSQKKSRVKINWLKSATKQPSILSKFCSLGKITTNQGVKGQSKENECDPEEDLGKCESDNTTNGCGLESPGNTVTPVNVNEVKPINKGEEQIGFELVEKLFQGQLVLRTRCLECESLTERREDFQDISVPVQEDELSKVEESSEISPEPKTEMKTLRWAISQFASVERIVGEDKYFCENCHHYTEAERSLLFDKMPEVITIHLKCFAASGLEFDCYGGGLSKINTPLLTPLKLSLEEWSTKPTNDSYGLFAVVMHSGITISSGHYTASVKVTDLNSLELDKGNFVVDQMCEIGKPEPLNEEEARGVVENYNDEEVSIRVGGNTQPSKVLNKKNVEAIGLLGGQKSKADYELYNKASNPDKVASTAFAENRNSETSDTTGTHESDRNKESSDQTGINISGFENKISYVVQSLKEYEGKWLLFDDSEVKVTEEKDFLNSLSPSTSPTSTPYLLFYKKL
VDR confirm – confirmation of human vitamin D receptor inhibitors; hit rate 89% among 840; VDR-coactivator inhibition assay, qHTS confirmation; shares compounds with VDR inh; Potency, µM, most hits filed as inhibitors; also: potency is read from the fitted curve at half-maximal effect
VDR FP fluor – confirmation of human VDR-coactivator binding inhibitors, fluorescein label; shares compounds with VDR inh; VDR-coactivator binding, fluorescein fluorescence polarization; hit rate 48% among 840; Potency, µM (top dose mostly 57.1 µM), inactives show at the highest dose activity change, negative = inhibition, hits mostly inhibitors; also: potency is read from the fitted curve at half-maximal effect
VDR bla reporter – inhibits human VDR in beta-lactamase reporter cells | shares compounds with VDR inh | VDR beta-lactamase reporter cells, FRET ratio; cells co-treated with VDR agonist LG190178 | Potency, µM (top dose mostly 46.1 µM), inactives show top-dose activity change, negative = inhibition, most hits filed as inhibitors | hit rate 23% among 840 | AID 602202; also: potency is read from the fitted curve at half-maximal effect; % is scaled to controls: 0 for no effect and ±100 for the full control effect
VDR viability – counter-screen for vitamin D receptor inhibitors: cytotoxicity | shares compounds with VDR inh | cytotoxicity counter-screen, cell viability, qHTS | Potency, µM (highest dose often 48.3 µM), without a hit: at the highest dose activity change, negative = cytotoxicity, usual class: cytotoxic | hit rate 18% among 840 | AID 602204;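 also: potency is read from the fitted curve at half-maximal effect; plate controls were DMSO for no effect and high-concentration cycloheximide for full effect; nearly all actives have a fitted effect of over 75% in size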
The depositor's hits bear a star; ? = inconclusive; . = no result given; ! = not active in a repeat; [ ] = another dose, or the depositor's remark. Calls follow the shape of the dose curve; as a rule, active = well fitted curve in the direction sought with a large enough effect; inconclusive = small, poorly fitted or top-dose-only effect, or another doubt; inactive = no such curve, though single readings can be large; an effect the other way counts as inactive or inconclusive.

SMILES	Sfp inh	VDR inh	G9a inh	12-LOX inh	Glioma ERSR ind	VDR confirm	VDR FP fluor	VDR bla reporter	VDR viability	others
CN(C)CCN(Cc1ccccc1)Cc1ccccc1	.	.	.	61.8%	.	.	.	.	.
Nc1nc(COC(=O)c2cccc(Cl)c2)nc2ccccc12	.	.	.	-1.6%	.	.	.	.	.
Cc1ccccc1OC(=O)/C=C/c1ccccc1	.	.	.	-26.8%	.	.	.	.	.
CN(Cc1ccccc1)S(=O)(=O)c1ccc2c(c1)n(C)c(=O)c(=O)n2C	27.8%	4.9%	-4.4%	-0.5%	-1.1%	.	.	.	.
CCc1sc(C(C2C(=O)CC(C)(C)CC2=O)C2C(=O)CC(C)(C)CC2=O)cc1[N+](=O)[O-]	11.2µM*	12.6µM*	.	?	-15.8%	3.36*	?	?	-12.7%
COc1cc(C(=O)NCCc2ccc(S(N)(=O)=O)cc2)cc(OC)c1OC	7.6%	10.0%	-46.9%	-2.7%	-2.5%	.	.	.	.
COc1cc(/C=C2\C(=O)N(CCC#N)N=C2C)c(Br)cc1OC(C)C	7.8%	?	-18.5%[59 µM]	-10.3%	-3.8%	8.44*	?	19.1%	17.8%
O=C(O)c1cc(Nc2cc(Cl)c3nonc3c2[N+](=O)[O-])ccc1O	44.7µM*	3.55µM*	35.5µM*	?	-4.2%	2.67*	?	3.3%	19.0%
C#CCOc1ccc(/C=C2/C(=O)ON=C2C)cc1Cl	?	44.7µM*	35.5µM*	8.91µM*	3.0%	5.97*	?	-3.1%	9.0%
Cc1noc(C)c1CNC(=O)c1cc2c(s1)CCN(C(=O)c1ccc(Cl)cc1)C2	.	.	.	11.9%	.	.	.	.	.
CCOC(=O)c1cnc2ccc(C(=O)OC)cc2c1Nc1cccc(C(=O)O)c1	13.4%	-1.5%	3.7%	-14.2%	-4.7%	.	.	.	.
CC(C)c1ccc(/C=c2\sc3nc(-c4ccncc4)nn3c2=O)cc1	-3.6%	22.4µM*	?	?	5.4%	2.67*	?	-6.9%	17.7%
CCCc1c(OCCCOc2ccc(OCC(=O)O)cc2)ccc(C(C)=O)c1O	.	50.1µM*	-3.6%[59 µM]	-26.9%	0.1%	.	.	.	.	USP1 UbRho=?
CN1CCN(CCCN2c3ccccc3Sc3ccc(C(F)(F)F)cc32)CC1	?	?	15.8µM*!	?	-8.5%	.	.	.	.	USP1 UbRho=?
CCOc1ccc(NC(=O)CC2SC(=O)N(c3ccccc3)C2=O)cc1 (stereo not drawn)	10µM*	28.2µM*	.	-13.0%	5.4%	?	?	28.6%	14.3%
CC(C)CN1C(=O)/C(=C(/C#N)C(=O)NC2CCCCC2)c2ccccc21	7.08µM*	?	?	3.3%	-3.0%	2.82*	2.82µM*	5.6%	-3.2%
CN1C(=O)/C(=N\OC(=O)c2ccccc2Cl)c2ccccc21	-12.3%	?	?	-17.8%	-3.1%	14.1*	15.8µM*	?	2.2%
CCOC(=O)CCS(=O)(=O)c1nc(-c2ccccc2)cc(C(F)(F)F)n1	10µM*	44.7µM*	2.82µM*	?	-13.3%	5.97*	10µM*	?	?
CCc1ccc2c(c1)/C(=C/C(=O)c1cccs1)C(=O)N2	44.7µM*	25.1µM*	11.2µM*	?	-13.8%	15*	8.91µM*	?	?
CCCc1cc(=O)n2nc(N3CCC(C(=O)NCc4cccc(Br)c4)CC3)sc2n1	.	.	.	1.5%	.	.	.	.	.
O=C(Nc1ccc(N2CCOCC2)c(S(=O)(=O)Nc2ccc(Cl)cc2)c1)c1cnccn1	5.62µM*	79.4µM*	.	8.91µM*	0.7%	16.8*	?	18.5%	-11.6%
O=C(O)CN1C(=O)S/C(=C/c2cccc(F)c2)C1=O	.	.	.	-6.4%	.	.	.	.	.
O=C(Nc1ccccc1)c1cc(-c2cccnc2)nc2ccccc12	.	.	.	0.9%	.	.	.	.	.
O=C(c1ccco1)N(CCc1ccccc1)Cc1cccs1	.	.	.	-17.3%	.	.	.	.	.
O=C(O)c1cccc(CN2C(=O)S/C(=C/c3cccc([N+](=O)[O-])c3)C2=O)c1	70.8µM*	20µM*	?	?	-5.4%	17.8*	22.4µM*	-22.6%	-7.6%
SMILES	Sfp inh	VDR inh	G9a inh	12-LOX inh	Glioma ERSR ind	VDR confirm	VDR FP fluor	VDR bla reporter	VDR viability	others
N#CC1=C(N)C(C#N)(C#N)C(c2cccnc2)C2CN(C(=O)OCc3ccccc3)CC=C12 (stereo not drawn)	-1.4%	20µM*	?	7.3%	-18.2%	11.9*	?	6.1%	-8.1%
CCN(Cc1cccs1)C(=O)c1cccs1	.	.	.	-31.9%	.	.	.	.	.
COc1ccc(C(C)NC(=O)c2noc(-c3ccc(C)cc3)n2)cc1OC (stereo not drawn)	.	.	.	8.5%	.	.	.	.	.
O=C(NCc1ccccc1)C(=O)NCC1COc2ccccc2O1 (stereo not drawn)	24.3%	-7.6%	-3.0%[59 µM]	0.0%	-2.8%	.	.	.	.
C/C(CC(C)(C)c1ccccc1)=N\NC(=O)CCSc1ccccc1	.	.	.	16.3%	.	.	.	.	.
COc1cc(-c2cc(C(=O)Nc3cc(S(=O)(=O)N4CCOCC4)ccc3O)c3ccccc3n2)cc(OC)c1OC	.	?	.	?	-3.6%	?	31.6µM*	0.6%	29.1%
CN(C)S(=O)(=O)c1ccc2c(c1)/C(=C/c1cc3c([nH]1)CCCC3)C(=O)N2	.	-18.7%	11.2µM*!	-15.0%	-4.5%	.	.	.	.	USP1 UbRho=46.9µM*
CCOc1ccc(CCNC(=O)COC(=O)C2CC2)cc1OCC	.	-25.0%	0.8%	1.2%	-2.7%	.	.	.	.
Nc1cc(S(=O)(=O)Nc2ccccc2Cl)ccc1N1CCCCC1	.	?	.	28.2µM*	5.8%	7.08*	7.08µM*	-26.3%	-26.7%
S=c1[nH]cc(-c2ccccc2)n1-c1ccccc1Cl	?	-9.1%	?	?	-0.5%	.	.	.	.
COCC1CN(C(C)=O)CC12CCN(C1CCN(C(C)=O)CC1)CC2 (stereo not drawn)	.	.	.	66.2%	.	.	.	.	.
CC1=NOC(=O)/C1=C\c1ccc(-c2ccc(Cl)cc2Cl)o1	44.7µM*	22.4µM*	8.91µM*	15.8µM*	9.3%	3.77*	2.24µM*	?	?
COc1cccc(-c2nc(C(=O)N3CCC(C)CC3)nn2-c2ccccc2)c1	.	.	.	-9.6%	.	.	.	.	.
